DUX4 inh: DUX4-mediated transcription inhibition. 293T-iDUX4 ZSCAN4-Gaussia luciferase reporter, 24 h; stronger effect = lower value. activity change, negative = inhibition, % (test concentration not listed). 0.8% of 37,000 active. AID 1224904;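 active = mean inhibition of at least 10% in the main channel, exceeding the control channel by a set limit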;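 note: 0% = median of neutral control wells and -100% = median of positive control wells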
An asterisk follows results filed as active. The sample as a whole holds a higher share of hits than the screen did.

SMILES | DUX4 inh
O=C(Cc1ccccn1)N1CC2(C1)[C@H](c1ccccc1)[C@@H](CO)N2Cc1ccccn1 | -9
O=C(Cc1ccncc1)N1CCCCN2[C@H](CO)[C@H](c3ccc(-c4ccncc4)cc3)[C@@H]2C1 | 12
COC(=O)[C@@H]1[C@@H](CO)[C@@H]2Cn3c(ccc(-c4cccnc4)c3=O)[C@H]1N2S(=O)(=O)c1ccccc1C | 2
O=C(Cc1ccncc1)N1CCCCN2[C@@H](CO)[C@@H](c3ccc(-c4ccncc4)cc3)[C@@H]2C1 | 14
O=C(Cc1ccccc1)N1CC2(C1)[C@@H](c1ccccc1)[C@H](CO)N2Cc1cccc(F)c1 | -10
COC(=O)[C@H]1[C@H](CO)[C@H]2Cn3c(ccc(-c4cccnc4)c3=O)[C@@H]1N2S(=O)(=O)c1ccccc1C | -2
COC(=O)[C@@H]1[C@@H](CO)[C@@H]2Cn3c(ccc(-c4cncnc4)c3=O)[C@H]1N2S(=O)(=O)c1ccccc1C | -17*
O=C(Cc1ccncc1)N1CCCCN2[C@H](CO)[C@@H](c3ccc(C#Cc4ccccc4F)cc3)[C@H]2C1 | -28*
Cc1ccc(OC(=O)N(C)C[C@@H]2OCc3ccccc3-c3c(n(C)c4ccccc34)C(=O)N([C@@H](C)CO)C[C@H]2C)cc1 | 3
O=C([C@H]1N[C@H]2c3cccc(=O)n3C[C@H]2[C@@H]1CO)N1CCCCC1 | 2
